Measurements from the supplement of paper PMC10849652.
Of roughly 7,900 targets only a part is listed; those with a hit were picked by preference. About 0.6% of all pairs of compound and target were hits.

What was measured:
Experiment in all cases: log2 fold change, soluble protein after heating vs DMSO (PISA); higher = thermal stabilisation; K562 cells, 10 uM, 30 min; active = over 0.2 and 3.5 SD of the protein, either way, in both replicates (recomputed)
bafetinib = compound: Cc1ccc(NC(=O)c2ccc(CN3CC[C@H](N(C)C)C3)c(C(F)(F)F)c2)cc1Nc1nccc(-c2cncnc2)n1 [bafetinib]
In short: (§1)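 Soluble protein was quantified by TMTpro 16plex LC-MS/MS after channel sums were equalised. It was obtained as the supernatant after 21,000xg for 90 min from pooled aliquots of K562 cells (2×10^6 cells/mL, 10 μM compound, 30 min) heated for 3 min across 48°C-58°C and extracted in PBS with 0.5% NP-40 at 4°C. Thermal stability values are relative to control samples and come from duplicates. They are given as log2 fold changes.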

dasatinib = compound: Cc1nc(Nc2ncc(C(=O)Nc3c(C)cccc3Cl)s2)cc(N2CCN(CCO)CC2)n1 [dasatinib]
In short: as §1

tipifarnib = compound: Cn1cncc1[C@@](N)(c1ccc(Cl)cc1)c1ccc2c(c1)c(-c1cccc(Cl)c1)cc(=O)n2C [tipifarnib]
In short: as §1

[1] = compound: NC(=O)c1cnc(N[C@@H]2CCCC[C@@H]2N)nc1Nc1cccc(-n2nccn2)c1
In short: as §1

[2] = compound: NCC(=O)Nc1ccc(-n2nc(C(F)(F)F)cc2-c2ccc3c(ccc4ccccc43)c2)cc1
In short: as §1

citarinostat = compound: O=C(CCCCCCNC(=O)c1cnc(N(c2ccccc2)c2ccccc2Cl)nc1)NO [citarinostat]
In short: as §1

[3] = compound: O=C1NC(=O)C(c2cnc3ccccn23)=C1c1cn2c3c(cc(F)cc13)CN(C(=O)N1CCCCC1)CC2
In short: as §1

[4] = compound: c1cc(OCCN2CCCCC2)cc(-c2n[nH]c3ccc(-c4nnc[nH]4)cc23)c1
In short: as §1

mubritinib = compound: FC(F)(F)c1ccc(/C=C/c2nc(COc3ccc(CCCCn4ccnn4)cc3)co2)cc1 [mubritinib]
In short: as §1

[5] = compound: NC1(c2ccc(-c3nc4ccn5c(=O)[nH]nc5c4cc3-c3ccccc3)cc2)CCC1
In short: as §1

silmitasertib = compound: O=C(O)c1ccc2c(c1)nc(Nc1cccc(Cl)c1)c1ccncc12 [silmitasertib]
In short: as §1

[6] = compound: Cc1cccc(CC(=O)N2CCc3c2ccc(-c2cn(C)c4ncnc(N)c24)c3F)n1
In short: as §1

nilotinib = compound: Cc1cn(-c2cc(NC(=O)c3ccc(C)c(Nc4nccc(-c5cccnc5)n4)c3)cc(C(F)(F)F)c2)cn1 [nilotinib]
In short: as §1

[7] = compound: Cc1nc(Nc2n[nH]c3c2CN(C(=O)N[C@H](CN(C)C)c2ccccc2)C3(C)C)c2sccc2n1
In short: as §1

[8] = compound: Cc1ncc(-c2ccnc(Nc3ccc(S(C)(=O)=O)cc3)n2)n1C(C)C
In short: as §1

[9] = compound: Cn1cc(-c2ccc3c(c2)CCN3C(=O)Cc2cccc(C(F)(F)F)c2)c2c(N)ncnc21
In short: as §1

[10] = compound: Cn1cc(-c2ccc3nnc(C(F)(F)c4ccc5ncccc5c4)n3n2)cn1
In short: as §1

[11] = compound: NC(=O)Nc1cc(-c2cccc(F)c2)sc1C(=O)N[C@H]1CCCNC1
In short: as §1

entinostat = compound: Nc1ccccc1NC(=O)c1ccc(CNC(=O)OCc2cccnc2)cc1 [entinostat]
In short: as §1

vorinostat = compound: O=C(CCCCCCC(=O)Nc1ccccc1)NO [vorinostat]
In short: as §1

Measured: log2 fold change

CFAP47 (UniProt Q6ZTR5)
Chain of UniProt Q6ZTR5 (Q6ZTR5 whole entry, looked up): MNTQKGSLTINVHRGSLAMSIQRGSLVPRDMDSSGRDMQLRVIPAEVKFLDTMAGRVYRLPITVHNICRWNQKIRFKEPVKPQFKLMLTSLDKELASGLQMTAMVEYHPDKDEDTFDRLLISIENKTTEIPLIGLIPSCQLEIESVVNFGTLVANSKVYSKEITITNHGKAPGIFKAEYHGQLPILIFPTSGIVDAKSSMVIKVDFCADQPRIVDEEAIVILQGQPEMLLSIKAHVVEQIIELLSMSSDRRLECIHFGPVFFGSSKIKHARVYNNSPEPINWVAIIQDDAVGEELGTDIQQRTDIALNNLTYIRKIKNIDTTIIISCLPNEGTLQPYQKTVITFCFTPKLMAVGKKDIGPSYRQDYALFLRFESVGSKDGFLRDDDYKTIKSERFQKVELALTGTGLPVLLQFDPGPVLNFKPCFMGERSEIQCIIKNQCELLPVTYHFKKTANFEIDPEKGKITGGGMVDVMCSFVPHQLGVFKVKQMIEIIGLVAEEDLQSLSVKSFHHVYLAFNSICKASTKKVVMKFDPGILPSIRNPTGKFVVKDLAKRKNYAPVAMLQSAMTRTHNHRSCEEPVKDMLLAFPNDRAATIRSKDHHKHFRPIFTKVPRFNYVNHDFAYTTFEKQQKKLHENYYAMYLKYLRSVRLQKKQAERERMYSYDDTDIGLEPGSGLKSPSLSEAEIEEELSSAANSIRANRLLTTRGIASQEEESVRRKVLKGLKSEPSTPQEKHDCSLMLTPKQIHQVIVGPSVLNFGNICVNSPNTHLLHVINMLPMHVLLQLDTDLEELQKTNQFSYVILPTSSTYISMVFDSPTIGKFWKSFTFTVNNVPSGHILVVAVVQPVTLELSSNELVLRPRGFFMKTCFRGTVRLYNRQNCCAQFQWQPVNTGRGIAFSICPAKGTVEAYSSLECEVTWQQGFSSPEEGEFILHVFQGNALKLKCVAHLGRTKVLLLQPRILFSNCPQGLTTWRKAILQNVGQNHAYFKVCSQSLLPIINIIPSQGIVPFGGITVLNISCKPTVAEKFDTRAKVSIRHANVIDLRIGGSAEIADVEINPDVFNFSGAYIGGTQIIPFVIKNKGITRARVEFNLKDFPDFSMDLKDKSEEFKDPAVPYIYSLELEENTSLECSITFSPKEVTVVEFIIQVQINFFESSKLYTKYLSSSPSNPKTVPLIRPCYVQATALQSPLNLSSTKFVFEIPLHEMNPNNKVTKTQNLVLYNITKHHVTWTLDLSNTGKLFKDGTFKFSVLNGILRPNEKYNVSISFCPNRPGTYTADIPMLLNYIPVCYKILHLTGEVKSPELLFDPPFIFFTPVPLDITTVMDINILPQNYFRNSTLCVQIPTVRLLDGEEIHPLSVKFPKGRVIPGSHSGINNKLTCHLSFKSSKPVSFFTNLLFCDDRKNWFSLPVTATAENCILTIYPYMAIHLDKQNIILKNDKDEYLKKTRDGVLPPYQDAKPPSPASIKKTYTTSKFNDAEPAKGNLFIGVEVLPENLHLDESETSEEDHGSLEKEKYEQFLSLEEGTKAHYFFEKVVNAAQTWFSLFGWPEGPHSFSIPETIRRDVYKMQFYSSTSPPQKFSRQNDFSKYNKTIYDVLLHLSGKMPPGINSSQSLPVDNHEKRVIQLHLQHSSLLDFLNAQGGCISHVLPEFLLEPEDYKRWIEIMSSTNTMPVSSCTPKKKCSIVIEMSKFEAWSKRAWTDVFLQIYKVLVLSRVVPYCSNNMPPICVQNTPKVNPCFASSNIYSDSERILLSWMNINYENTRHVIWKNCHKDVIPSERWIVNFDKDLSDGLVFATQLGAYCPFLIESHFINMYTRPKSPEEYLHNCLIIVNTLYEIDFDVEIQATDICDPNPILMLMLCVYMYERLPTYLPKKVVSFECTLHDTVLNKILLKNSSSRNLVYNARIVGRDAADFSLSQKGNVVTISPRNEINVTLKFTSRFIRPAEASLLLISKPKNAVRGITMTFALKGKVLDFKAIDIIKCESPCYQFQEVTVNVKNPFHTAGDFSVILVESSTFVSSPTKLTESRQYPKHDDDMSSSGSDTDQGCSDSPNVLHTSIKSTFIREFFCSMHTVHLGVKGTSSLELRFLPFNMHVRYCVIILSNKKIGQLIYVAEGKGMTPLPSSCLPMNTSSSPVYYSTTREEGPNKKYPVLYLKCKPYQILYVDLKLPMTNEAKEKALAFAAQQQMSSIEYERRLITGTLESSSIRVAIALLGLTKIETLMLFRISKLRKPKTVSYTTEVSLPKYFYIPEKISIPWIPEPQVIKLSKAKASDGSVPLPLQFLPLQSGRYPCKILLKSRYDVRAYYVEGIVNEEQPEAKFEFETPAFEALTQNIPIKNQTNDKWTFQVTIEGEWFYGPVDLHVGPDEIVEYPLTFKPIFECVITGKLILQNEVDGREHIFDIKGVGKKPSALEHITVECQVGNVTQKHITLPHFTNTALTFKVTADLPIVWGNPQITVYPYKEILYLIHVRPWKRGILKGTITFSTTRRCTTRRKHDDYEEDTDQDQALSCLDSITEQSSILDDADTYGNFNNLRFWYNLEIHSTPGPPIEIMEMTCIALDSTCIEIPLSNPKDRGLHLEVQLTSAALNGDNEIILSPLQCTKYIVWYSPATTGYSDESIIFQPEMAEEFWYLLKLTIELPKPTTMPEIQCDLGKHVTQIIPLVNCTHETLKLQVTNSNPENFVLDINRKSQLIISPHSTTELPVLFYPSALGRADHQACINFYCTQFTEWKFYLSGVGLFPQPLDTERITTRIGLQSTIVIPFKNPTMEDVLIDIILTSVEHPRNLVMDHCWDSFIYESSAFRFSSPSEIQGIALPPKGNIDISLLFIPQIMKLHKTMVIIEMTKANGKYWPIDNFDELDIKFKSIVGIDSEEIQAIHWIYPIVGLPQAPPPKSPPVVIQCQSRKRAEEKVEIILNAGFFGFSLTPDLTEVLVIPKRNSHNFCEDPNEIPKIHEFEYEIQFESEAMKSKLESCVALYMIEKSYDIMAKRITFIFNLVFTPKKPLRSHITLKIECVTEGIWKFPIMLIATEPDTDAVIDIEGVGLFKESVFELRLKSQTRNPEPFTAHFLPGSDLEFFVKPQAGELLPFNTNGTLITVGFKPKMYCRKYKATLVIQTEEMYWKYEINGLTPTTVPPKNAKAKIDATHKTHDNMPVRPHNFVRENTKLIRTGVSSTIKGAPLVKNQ
inactive: bafetinib 0.034 | dasatinib -0.117 | tipifarnib 0.047 | [1] 0.022 | [2] -0.024 | citarinostat -0.042 | [3] -0.025 | [4] -0.008

CSNK1A1 isoform 3 (UniProt P48729)
inactive: bafetinib 0.224 | tipifarnib 0.165 | mubritinib 0.055 | [5] -0.204 | silmitasertib 0

CASP9 (UniProt P55211)
inactive: [6] 0.037 | nilotinib -0.013 | [7] -0.136 | dasatinib -0.075 | [8] 0 | [9] -0.276 | [10] -0.004 | tipifarnib 0.003 | [11] 0.059 | [1] -0.234 | [2] -0.111 | entinostat -0.098 | vorinostat 0.045 | citarinostat 0.05 | [3] -0.057 | [4] 0.054

CCNT2 (UniProt O60583)
inactive: [6] -0.117 | nilotinib 0.105 | [7] -0.161 | dasatinib -0.02 | [8] -0.462 | [10] -0.219 | tipifarnib 0.08 | mubritinib -0.209 | [11] -0.045 | [1] 0.042 | [5] 0.054 | entinostat 0.076 | vorinostat 0.223 | citarinostat 0.06 | silmitasertib -0.06 | [3] -0.032 | [4] -0.089

CRLS1 (UniProt Q9UJA2)
Chain of UniProt Q9UJA2 (Q9UJA2 whole entry, looked up): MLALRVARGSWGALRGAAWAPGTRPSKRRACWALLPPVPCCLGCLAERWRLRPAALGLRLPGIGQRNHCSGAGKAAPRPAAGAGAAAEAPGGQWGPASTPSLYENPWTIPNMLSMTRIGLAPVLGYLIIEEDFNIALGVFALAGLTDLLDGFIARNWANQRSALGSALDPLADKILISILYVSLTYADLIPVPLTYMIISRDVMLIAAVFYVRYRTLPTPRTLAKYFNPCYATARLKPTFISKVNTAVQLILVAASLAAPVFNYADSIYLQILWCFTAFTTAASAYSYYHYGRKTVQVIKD
inactive: [6] 0.012 | nilotinib 0.01 | [7] -0.064 | dasatinib 0.101 | [8] 0.056 | [9] -0.002 | tipifarnib -0.138 | mubritinib 0.007 | [5] 0.027 | [2] 0.06 | entinostat 0.151 | vorinostat -0.005 | citarinostat 0.012 | silmitasertib 0.017 | [4] -0.051
active: [11] 0.323

COX17 (UniProt Q14061)
Chain of UniProt Q14061 (Q14061 whole entry, looked up): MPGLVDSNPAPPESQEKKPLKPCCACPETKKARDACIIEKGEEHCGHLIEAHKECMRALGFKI
inactive: [6] 0.078 | nilotinib -0.091 | [7] -0.051 | dasatinib 0.016 | [8] -0.162 | [9] 0.206 | [10] -0.034 | mubritinib 0.038 | [11] -0.002 | [1] 0.017 | [5] -0.088 | [2] 0.052 | entinostat 0.048 | vorinostat -0.077 | silmitasertib 0.119 | [3] -0.141

CRTC3 (UniProt Q6UUV7)
Chain of UniProt Q6UUV7 (Q6UUV7 whole entry, looked up): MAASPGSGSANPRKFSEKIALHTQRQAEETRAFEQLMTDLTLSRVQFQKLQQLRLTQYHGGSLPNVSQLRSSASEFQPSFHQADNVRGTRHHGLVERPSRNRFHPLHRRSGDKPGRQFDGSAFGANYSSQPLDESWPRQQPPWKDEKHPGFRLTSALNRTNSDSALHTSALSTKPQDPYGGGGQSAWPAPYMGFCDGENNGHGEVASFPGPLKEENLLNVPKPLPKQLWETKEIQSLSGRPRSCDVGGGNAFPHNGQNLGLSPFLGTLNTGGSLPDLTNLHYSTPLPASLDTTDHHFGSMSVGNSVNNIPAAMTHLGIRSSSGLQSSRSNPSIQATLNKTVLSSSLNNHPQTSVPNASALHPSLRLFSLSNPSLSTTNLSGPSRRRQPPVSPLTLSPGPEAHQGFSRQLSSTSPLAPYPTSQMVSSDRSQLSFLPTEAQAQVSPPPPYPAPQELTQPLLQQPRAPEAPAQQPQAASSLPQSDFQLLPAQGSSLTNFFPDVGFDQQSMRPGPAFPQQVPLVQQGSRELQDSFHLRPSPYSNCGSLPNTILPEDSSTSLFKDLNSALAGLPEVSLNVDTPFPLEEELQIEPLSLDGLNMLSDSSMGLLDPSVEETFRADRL
inactive: bafetinib -0.018 | [9] -0.002 | [10] -0.019 | tipifarnib -0.302 | mubritinib -0.168 | [5] -0.007 | [2] 0.001 | entinostat 0.057 | silmitasertib 0.098 | [3] 0.025
active: [11] -0.754

CCDC57 (UniProt Q2TAC2)
inactive: bafetinib -0.025 | nilotinib -0.044 | [7] -0.023 | [8] -0.021 | [9] 0.068 | [10] -0.021 | tipifarnib -0.023 | mubritinib 0.031 | [11] -0.025 | [5] -0.014 | [2] -0.04 | entinostat -0.031 | citarinostat 0.008 | silmitasertib -0.038 | [3] -0.002 | [4] -0.11

CFAP58 (UniProt Q5T655)
Chain of UniProt Q5T655 (Q5T655 whole entry, looked up): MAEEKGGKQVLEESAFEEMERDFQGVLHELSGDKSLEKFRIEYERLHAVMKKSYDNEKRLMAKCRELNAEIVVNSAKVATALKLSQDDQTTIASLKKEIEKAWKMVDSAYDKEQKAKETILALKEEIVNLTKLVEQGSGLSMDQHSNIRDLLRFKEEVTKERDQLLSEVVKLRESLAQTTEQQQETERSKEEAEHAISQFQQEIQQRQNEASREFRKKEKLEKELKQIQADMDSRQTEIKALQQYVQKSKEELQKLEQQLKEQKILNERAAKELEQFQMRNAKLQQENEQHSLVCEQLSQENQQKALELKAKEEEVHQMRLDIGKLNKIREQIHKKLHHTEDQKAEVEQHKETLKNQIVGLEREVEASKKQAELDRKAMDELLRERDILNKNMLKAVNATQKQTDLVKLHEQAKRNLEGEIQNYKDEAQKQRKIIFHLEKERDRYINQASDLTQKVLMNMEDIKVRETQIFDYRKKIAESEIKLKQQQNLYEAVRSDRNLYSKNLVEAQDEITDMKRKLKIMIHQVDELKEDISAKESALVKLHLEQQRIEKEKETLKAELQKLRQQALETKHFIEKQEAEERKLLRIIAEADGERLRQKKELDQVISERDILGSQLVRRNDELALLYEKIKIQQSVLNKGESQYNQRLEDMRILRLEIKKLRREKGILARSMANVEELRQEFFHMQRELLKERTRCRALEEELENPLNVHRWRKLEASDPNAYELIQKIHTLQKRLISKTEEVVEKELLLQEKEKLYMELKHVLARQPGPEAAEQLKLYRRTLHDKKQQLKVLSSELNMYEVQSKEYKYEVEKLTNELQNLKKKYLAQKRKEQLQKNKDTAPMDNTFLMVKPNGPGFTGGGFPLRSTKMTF
inactive: [6] 0.009 | [10] -0.046 | tipifarnib -0.108 | mubritinib 0.127 | [5] 0.028 | vorinostat 0.018 | citarinostat -0.357 | silmitasertib -0.008 | [4] 0.392

CA1 (UniProt E5RIF9)
inactive: bafetinib -0.042 | dasatinib -0.098 | [2] -0.029 | [3] -0.026

CHPT1 (UniProt Q8WUD6)
inactive: [6] 0.197 | nilotinib -0.596 | [7] -0.029 | dasatinib -0.074 | [8] -0.017 | [9] 0.011 | [10] -0.027 | tipifarnib -0.192 | mubritinib 0.387 | [11] 0 | [1] -0.039 | [5] -0.059 | entinostat 0.062 | vorinostat 0.066 | citarinostat 0.002 | silmitasertib -0.042 | [3] -0.049 | [4] 0.019

CNN1 (UniProt P51911)
inactive: [6] 0.22 | nilotinib 0.008 | [7] 0 | [8] 0.031 | [9] 0.04 | tipifarnib 0.049 | mubritinib 0.009 | [11] -0.002 | [1] -0.07 | [5] -0.305 | [2] -0.023 | entinostat 0.018 | vorinostat -0.125 | citarinostat 0.168 | silmitasertib 0.108 | [3] -0.008 | [4] -0.052

CS (UniProt F8VU34)
inactive: bafetinib 0.044 | citarinostat -0.298 | [4] -0.393
